About 83,000 compounds went through this panel and 20% of them were active in at least one assay; those are over-represented in the sample as a whole.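 Assay: single dose, 48 h. Readout: percent growth (0 = no net growth; negative = cell death). Active: <10.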 Active and inactive are the calls of the source.
Experiments:
Assay in all cases: NCI-60 one-dose screen, 48 h (100 = growth as untreated, 0 = no growth, -100 = all killed)
Conditions in all cases: 10 µM
DU-145 prostate = tested on: DU-145 prostate
K-562 leukemia = tested on: K-562 leukemia
MALME-3M melanoma = tested on: MALME-3M melanoma
MDA-MB-231 breast = tested on: MDA-MB-231 breast
RXF 393 renal = tested on: RXF 393 renal
SF-268 CNS = tested on: SF-268 CNS
SF-295 CNS = tested on: SF-295 CNS
SF-539 CNS = tested on: SF-539 CNS
UACC-257 melanoma = tested on: UACC-257 melanoma
M14 melanoma = tested on: M14 melanoma
HCT-15 colon = tested on: HCT-15 colon
HT29 colon = tested on: HT29 colon
SNB-75 CNS = tested on: SNB-75 CNS
SNB-19 CNS = tested on: SNB-19 CNS
U251 CNS = tested on: U251 CNS
PC-3 prostate = tested on: PC-3 prostate
SK-MEL-5 melanoma = tested on: SK-MEL-5 melanoma
UACC-62 melanoma = tested on: UACC-62 melanoma
LOX IMVI melanoma = tested on: LOX IMVI melanoma
SK-MEL-28 melanoma = tested on: SK-MEL-28 melanoma

Measured: growth

Cc1ccc(S(=O)(=O)N(C)CCCCCC(=O)O)cc1
inactive: DU-145 prostate 102% | K-562 leukemia 104% | MALME-3M melanoma 98.5% | MDA-MB-231 breast 110% | RXF 393 renal 103% | SF-268 CNS 99% | SF-295 CNS 92.7% | SF-539 CNS 97.9% | UACC-257 melanoma 98.2% | M14 melanoma 95.1% | HCT-15 colon 97.8% | HT29 colon 92.5% | SNB-75 CNS 94% | SNB-19 CNS 108% | U251 CNS 104% | PC-3 prostate 98.2% | SK-MEL-5 melanoma 105% | UACC-62 melanoma 106% | LOX IMVI melanoma 95.4% | SK-MEL-28 melanoma 105%

COc1cc(-c2nn(-c3cccc(NC(=O)NCCNS(=O)(=O)c4ccc(Cl)cc4)c3)cc2-c2ccncc2)ccc1Cl
inactive: DU-145 prostate 11.5% | MALME-3M melanoma 10.9% | SF-268 CNS 13.1% | UACC-257 melanoma 33% | HCT-15 colon 26.5% | SNB-19 CNS 38.1% | UACC-62 melanoma 25.6% | SK-MEL-28 melanoma 21.4%
active: K-562 leukemia 2.85% | MDA-MB-231 breast -2.68% | RXF 393 renal -13.6% | SF-295 CNS -44.8% | SF-539 CNS -38.5% | M14 melanoma -24.7% | HT29 colon -24.4% | SNB-75 CNS 0.927% | U251 CNS -0.109% | PC-3 prostate 7.5% | SK-MEL-5 melanoma -74.6% | LOX IMVI melanoma -0.864%

C=CCn1c(SCC(=O)Nc2ccc(C(=O)/C=C/c3cc(OC)c(OC)c(OC)c3)cc2)nnc1-c1cc(-c2ccc(Cl)cc2)nc2ccccc12
inactive: DU-145 prostate 95.3% | K-562 leukemia 75.9% | MALME-3M melanoma 97.8% | MDA-MB-231 breast 75% | RXF 393 renal 59.4% | SF-268 CNS 90.9% | SF-295 CNS 98% | SF-539 CNS 84.3% | UACC-257 melanoma 102% | M14 melanoma 95.5% | HCT-15 colon 59.5% | HT29 colon 74.7% | SNB-75 CNS 68.8% | SNB-19 CNS 84.1% | U251 CNS 86.3% | PC-3 prostate 71.7% | SK-MEL-5 melanoma 91% | UACC-62 melanoma 84.2% | LOX IMVI melanoma 75.5% | SK-MEL-28 melanoma 100%

Nc1ccc(/C=N/Nc2ccnc3c(O)cccc23)c2cccnc12
inactive: DU-145 prostate 37.4% | MALME-3M melanoma 101% | RXF 393 renal 55.8% | SF-268 CNS 43.5% | SF-295 CNS 84.8% | SF-539 CNS 67.7% | UACC-257 melanoma 105% | M14 melanoma 53.8% | HCT-15 colon 26.1% | HT29 colon 56.8% | SNB-75 CNS 69.9% | SNB-19 CNS 72.7% | PC-3 prostate 34.8% | SK-MEL-5 melanoma 82.3% | UACC-62 melanoma 95.2% | SK-MEL-28 melanoma 90.9%
active: K-562 leukemia 0.593% | MDA-MB-231 breast 0.678% | U251 CNS 4.7% | LOX IMVI melanoma -72.9%

Oc1cccc(-c2nc3sccn3c2-c2ccncn2)c1
inactive: DU-145 prostate 106% | K-562 leukemia 90% | MDA-MB-231 breast 81.4% | RXF 393 renal 67.3% | SF-268 CNS 106% | SF-295 CNS 101% | SF-539 CNS 98.8% | UACC-257 melanoma 31% | M14 melanoma 19.4% | HCT-15 colon 93.2% | HT29 colon 54.8% | SNB-75 CNS 39.4% | SNB-19 CNS 111% | U251 CNS 114% | PC-3 prostate 84.6% | SK-MEL-5 melanoma 90.6% | UACC-62 melanoma 14.5% | LOX IMVI melanoma 36.2% | SK-MEL-28 melanoma 33.9%
active: MALME-3M melanoma -8.47%

CNS(=O)(=O)Oc1ccc(-c2ccc3occc3c2)cc1
inactive: DU-145 prostate 109% | K-562 leukemia 89.1% | MALME-3M melanoma 116% | MDA-MB-231 breast 100% | RXF 393 renal 122% | SF-268 CNS 102% | SF-295 CNS 92.9% | SF-539 CNS 98.1% | UACC-257 melanoma 107% | M14 melanoma 113% | HCT-15 colon 92.8% | HT29 colon 99.1% | SNB-75 CNS 106% | SNB-19 CNS 101% | U251 CNS 94.1% | PC-3 prostate 90.6% | SK-MEL-5 melanoma 101% | UACC-62 melanoma 87.3% | LOX IMVI melanoma 96.4% | SK-MEL-28 melanoma 94.4%

COc1cc(/C=C/c2cc(/C=C/c3ccc(O)c(OC)c3)nc(N)n2)ccc1O
active: K-562 leukemia 5.49% | MALME-3M melanoma -28.9% | MDA-MB-231 breast 3.39% | RXF 393 renal -63.9% | SF-268 CNS 3.56% | SF-295 CNS -5.25% | UACC-257 melanoma -1.9% | M14 melanoma -26.1% | HT29 colon -76.2% | SNB-75 CNS 5.5% | U251 CNS 2.97% | SK-MEL-5 melanoma -18.4% | UACC-62 melanoma -57.7% | LOX IMVI melanoma -16.1% | SK-MEL-28 melanoma 9.55%
inactive: DU-145 prostate 13% | SF-539 CNS 11.9% | HCT-15 colon 29.5% | SNB-19 CNS 23.2% | PC-3 prostate 13%

From PubChem BioAssay (NCI)
